Activity calls are given as the source filed them.
Key:
[1] = system: Human papillomavirus type 1a protein E7 (residues 44-93); experiment: HPV1a E7 fragment binders on microarrays, primary screen, biochemical, small-molecule microarray, residues 44-93, 635 nm fluorescence (AID 1108); conditions: small-molecule microarray binding, fluorescence 635 nm; higher = more signal;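 note: E7 fragment applied at 1 µg/mL in TBST for 1 h at 4 C; score combines spot fluorescence with its signal to noise ratio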
[2] = modulators of HCV replicon luciferase signal, primary screen, HCV replication inhibitor project, Huh7 cells, luciferase reporter (AID 1109); conditions: 48 h, higher = more signal;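 note: huh7 hepatoma cells harbouring a luciferase neomycin HCV replicon reporter; luciferase luminescence as measure of HCV replicon replication; test concentration not given here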
[3] = target: Left-right determination factor 2 (Homo sapiens) (UniProt O00292); experiment: LEFTY2 binders on small-molecule microarrays, primary screen, biochemical, small-molecule microarray, 635 nm fluorescence scan (AID 1110); conditions: LEFTY2 binding, higher = more signal
Sequence of Left-right determination factor 2 (Homo sapiens) (O00292 whole entry, looked up): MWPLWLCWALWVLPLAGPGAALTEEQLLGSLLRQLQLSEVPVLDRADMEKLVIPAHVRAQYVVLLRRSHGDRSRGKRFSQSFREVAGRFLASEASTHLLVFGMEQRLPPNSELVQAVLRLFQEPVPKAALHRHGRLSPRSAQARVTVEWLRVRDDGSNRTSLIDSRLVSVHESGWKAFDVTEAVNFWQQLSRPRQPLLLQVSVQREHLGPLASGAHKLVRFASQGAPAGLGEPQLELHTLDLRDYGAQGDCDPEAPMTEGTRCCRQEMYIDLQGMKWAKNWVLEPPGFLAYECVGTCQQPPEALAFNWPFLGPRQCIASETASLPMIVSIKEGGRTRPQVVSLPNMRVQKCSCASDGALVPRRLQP

[4] = target: Calmodulin-1 (Homo sapiens) (UniProt P0DP23); experiment: CALM1 binders on microarrays, EGTA buffer, profiling panel, biochemical, small-molecule microarray, Cy5-labelled CALM1 (AID 1111); conditions: Cy5-CALM1 binding fluorescence, higher = more signal;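 note: labelled calmodulin applied in Tris saline Tween buffer holding calcium plus EGTA and DTT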
[5] = target: Calmodulin-1 (Homo sapiens) (UniProt P0DP23); experiment: calcium-bound CALM1 binders on microarrays, profiling panel, artefact control for SMM control-protein annotation, biochemical, small-molecule microarray, Cy5-labelled CALM1, plus calcium (AID 1112); conditions: Cy5-CALM1 binding fluorescence, higher = more signal;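 note: score merges spot fluorescence with signal to noise from triplicate slides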
[6] = small-molecule microarray binders of probe aWnt5a, primary screen, biochemical, biotinylated probe, 635/667 nm fluorescence (AID 1113); conditions: higher = more signal;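 note: score merges 667 nm fluorescence intensity with signal-to-noise per printed feature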
[7] = small-molecule microarray binders of probe aShh, primary screen, biochemical, biotinylated probe, 635/667 nm fluorescence (AID 1114); conditions: higher = more signal;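 note: probe is biotin-labelled aShh protein from a stem cell growth factor screen; measures binding of labelled protein to compounds printed on the slide; score merges feature fluorescence at 667 nm with signal-to-noise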
[8] = small-molecule microarray binders of probe aNog, primary screen, biochemical, biotinylated probe, 635/667 nm fluorescence (AID 1115); conditions: higher = more signal;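 note: probe is biotinylated aNog protein used at 0.15 µg/mL for 1 h at 4 C; z-score combines 667 nm fluorescence of each spot with its signal to noise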
[9] = target: Torsin-1A-interacting protein 1 (Homo sapiens) (UniProt Q5JTV8); experiment: LAP1 binders from COS7 cell lysate, primary screen, small-molecule microarray, 635/667 nm fluorescence (AID 1116); conditions: COS7-hLAP1 lysate binding, 635 nm fluorescence, higher = more signal
Sequence of Torsin-1A-interacting protein 1 (Homo sapiens) (Q5JTV8 whole entry, looked up): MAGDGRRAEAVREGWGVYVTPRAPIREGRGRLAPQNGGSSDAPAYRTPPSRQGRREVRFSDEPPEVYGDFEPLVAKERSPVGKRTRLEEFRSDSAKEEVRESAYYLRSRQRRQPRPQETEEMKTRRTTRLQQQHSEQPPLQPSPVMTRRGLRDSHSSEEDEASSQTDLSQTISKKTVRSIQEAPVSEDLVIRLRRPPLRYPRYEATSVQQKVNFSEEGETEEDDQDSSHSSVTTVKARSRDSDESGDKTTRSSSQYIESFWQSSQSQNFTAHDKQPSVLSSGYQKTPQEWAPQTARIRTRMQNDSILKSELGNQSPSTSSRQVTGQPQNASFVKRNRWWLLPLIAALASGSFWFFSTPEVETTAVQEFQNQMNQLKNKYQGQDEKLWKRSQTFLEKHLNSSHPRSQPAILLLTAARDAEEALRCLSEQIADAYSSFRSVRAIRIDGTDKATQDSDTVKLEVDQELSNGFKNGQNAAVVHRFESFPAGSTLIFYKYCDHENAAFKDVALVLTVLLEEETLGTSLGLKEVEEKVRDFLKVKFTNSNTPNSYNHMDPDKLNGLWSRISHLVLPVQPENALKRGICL

[10] = target: Alpha-bungarotoxin (Bungarus multicinctus) (UniProt P60615); experiment: alpha-bungarotoxin binders on microarray, profiling panel, artefact control for SMM control protein annotation, biochemical, small-molecule microarray, Alexa647 label, 635/667 nm fluorescence (AID 1117); conditions: alpha-BTX-A647 binding fluorescence, higher = more signal
Sequence of Alpha-bungarotoxin (Bungarus multicinctus) (P60615 whole entry, looked up): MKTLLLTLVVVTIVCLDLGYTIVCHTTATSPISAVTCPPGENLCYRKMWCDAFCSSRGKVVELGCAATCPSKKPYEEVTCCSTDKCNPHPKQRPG

Albumin (Bos taurus) = Albumin (Bos taurus) (UniProt P02769); experiment: bovine serum albumin binders on microarray, profiling panel, artefact control for SMM control protein annotation, biochemical, small-molecule microarray, Alexa647 label, 635/667 nm fluorescence (AID 1118); conditions: BSA-A647 binding, fluorescence 635 nm, higher = more signal;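 note: score merges 667 nm emission intensity and signal-to-noise per printed compound spot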
Sequence of Albumin (Bos taurus) (P02769 whole entry, looked up): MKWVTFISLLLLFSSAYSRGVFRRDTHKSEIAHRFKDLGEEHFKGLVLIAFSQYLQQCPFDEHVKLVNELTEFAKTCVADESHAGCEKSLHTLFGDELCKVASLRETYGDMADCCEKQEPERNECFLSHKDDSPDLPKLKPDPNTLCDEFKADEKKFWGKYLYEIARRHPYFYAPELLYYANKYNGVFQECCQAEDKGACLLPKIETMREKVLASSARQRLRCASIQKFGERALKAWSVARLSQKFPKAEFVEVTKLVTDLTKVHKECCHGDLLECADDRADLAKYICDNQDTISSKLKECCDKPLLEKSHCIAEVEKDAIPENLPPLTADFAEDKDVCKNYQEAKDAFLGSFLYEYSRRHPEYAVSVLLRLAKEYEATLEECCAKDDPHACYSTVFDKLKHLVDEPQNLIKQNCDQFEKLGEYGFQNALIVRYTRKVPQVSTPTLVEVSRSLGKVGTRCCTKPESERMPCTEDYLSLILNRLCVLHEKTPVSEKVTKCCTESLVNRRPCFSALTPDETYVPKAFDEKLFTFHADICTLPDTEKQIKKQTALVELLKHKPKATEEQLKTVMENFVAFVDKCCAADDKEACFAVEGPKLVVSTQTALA

[11] = small-molecule microarray binders of probe aXIP, primary screen, biochemical, NeuroSMM set, 635/667 nm fluorescence (AID 1119); conditions: higher = more signal, called active from +8 up or from −8 down;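 note: probe is the protein aXip251-270 applied at 1 µg/mL to compound-printed slides; binding of probe to printed compounds measured as 667 nm fluorescence plus signal to noise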
[12] = small-molecule binders of probe aNOTCH3, primary screen, biochemical, small-molecule microarray, 635/667 nm fluorescence (AID 1120); conditions: higher = more signal;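 note: probe is a biotin-tagged antibody raised against NOTCH3 rather than NOTCH3 protein; score merges spot fluorescence near 667 nm with spot signal to noise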
[13] = small-molecule binders of probe aNOTCH2, primary screen, biochemical, small-molecule microarray, 635/667 nm fluorescence (AID 1121); conditions: higher = more signal;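 note: score merges feature fluorescence read at 667 nm with its signal to noise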
[14] = target: Carbonic anhydrase 2 (Homo sapiens) (UniProt P00918); experiment: CAII small-molecule binders, profiling panel, biochemical, small-molecule microarray, Alexa647-labelled CAII (AID 1122); conditions: CAII-A647 binding fluorescence, higher = more signal
[15] = COS7 lysate on small-molecule microarray, probe aHis, 635 nm (AID 1123); conditions: COS7 cell lysate, fluorescence, higher = more signal;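 note: z-score combines 667nm fluorescence intensity with signal-to-noise per printed compound spot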
[16] = compound binding in COS7 lysate, probe aLAP1, primary screen, cell lysate, small-molecule microarray (AID 1124); conditions: probe aLAP1, fluorescence, higher = more signal;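 note: lysate comes from COS7 cells expressing LAP1 and is applied at 0.3 µg/mL; score merges spot fluorescence near 667 nm with signal-to-noise over triplicate slides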
Sam68 (KHDRBS1) = experiment: Sam68 small-molecule binders, primary screen, biochemical, small-molecule microarray, 635 nm fluorescence (AID 1125); conditions: small-molecule microarray binding, higher = more signal;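 note: score merges 667 nm channel intensity with signal to noise over triplicate slides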
[17] = system: Chordin-like protein 2 (CHRDL2); experiment: CHRDL2 small-molecule binders, primary screen, biochemical, small-molecule microarray, 635 nm fluorescence (AID 1126); conditions: small-molecule microarray binding, fluorescence 635 nm; higher = more signal;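 note: printed compound slides probed with Chrdl2 protein at 4 µg/mL for 1 h at 4 C; score merges 667 nm emission intensity with signal to noise over three replicate slides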
[18] = target: Concanavalin-A (Canavalia ensiformis) (UniProt P02866); experiment: ConA small-molecule binders, primary screen, artefact control for SMM control protein annotation, biochemical, small-molecule microarray, Alexa647 label, 635 nm (AID 1127); conditions: ConA-A647 binding fluorescence, higher = more signal;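 note: z combines 667 nm emission intensity with signal-to-noise across three replicate slides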
Sequence of Concanavalin-A (Canavalia ensiformis) (P02866 whole entry, looked up): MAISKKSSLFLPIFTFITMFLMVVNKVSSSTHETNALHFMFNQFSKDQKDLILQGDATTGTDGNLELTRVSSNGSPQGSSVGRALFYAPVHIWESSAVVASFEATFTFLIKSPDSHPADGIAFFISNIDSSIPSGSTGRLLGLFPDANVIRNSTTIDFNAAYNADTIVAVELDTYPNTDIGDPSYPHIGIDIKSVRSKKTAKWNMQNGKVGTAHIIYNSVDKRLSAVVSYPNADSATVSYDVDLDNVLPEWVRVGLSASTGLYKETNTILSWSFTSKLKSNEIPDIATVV

| Structure (SMILES) | composite z-score [1] | z-score [2] | composite z-score [3] | composite z-score [4] | composite z-score [5] | composite z-score [6] | composite z-score [7] | composite z-score [8] | composite z-score [9] | composite z-score [10] | composite z-score (Albumin (Bos taurus)) | composite Z-score [11] | composite z-score [12] | composite z-score [13] | composite z-score [14] | composite z-score [15] | composite z-score [16] | composite z-score (Sam68 (KHDRBS1)) | composite z-score [17] | composite z-score [18] |
| --- | --- | --- | --- | --- | --- | --- | --- | --- | --- | --- | --- | --- | --- | --- | --- | --- | --- | --- | --- | --- |
| C=CC[C@]1(C(=O)N(C)C)COC(c2ccc(OCCCO)cc2)=N1 | 0.326 | 1.55 | -0.616 | 2.62 | -0.372 | -0.113 | 0.334 | -0.246 | 2.09 | 0.113 | 0.795 | -0.0102 (inactive) | 0.298 | 0.107 | 0.914 | 3.5 | 1.41 | 1.25 | -0.492 | 0.673 |
| CCCC=C(CCC)[C@@H](NC(=O)c1ccco1)c1ccc(C(=O)OC)cc1 | 1.43 | -2.72 | 0.177 | 1.37 | 1.27 | 0.117 | 0.202 | 1.69 | 1.02 | 1.38 | 0.779 | -0.0549 (inactive) | 0.281 | -0.0222 | 0.669 | 2.72 | 0.0767 | 1.31 | -0.618 | 0.939 |
| CCOC(=O)C1=C(C(=O)OCC)N(S(=O)(=O)CC[Si](C)(C)C)[C@H](c2ccccc2)CC1 | 1.3 | -2.8 | -0.171 | 0.435 | 0.161 | 0.0307 | -0.164 | 0.118 | 0.356 | 1.23 | 0.565 | -0.463 (inactive) | 0.112 | -0.075 | 0.443 | 0.727 | -0.102 | 1.3 | -0.0267 | 1.14 |
| C=C(COC)/C(=C/C[C@H](OC(=O)c1ccncc1)c1ccc(OCCO)cc1)c1cc(C(=O)OC)ccc1OC | 1.42 | -1.66 | 0.431 | 0.579 | -0.467 | 0.0077 | 0.157 | 0.484 | 1.18 | 1.23 | 0.401 | 0.3 (inactive) | 0.325 | -0.123 | 0.357 | 1.39 | 0.84 | 1.26 | 0.249 | 0.952 |
| C[C@H]1NC(=O)C([C@@H](C)OCc2ccccc2)NC(=O)[C@@]23C(=O)N[C@@H](Cc4ccccc4)C2[C@H](C)[C@@]2(C)O[C@H]2C3/C=C/C/C=C\CNC1=O (stereo not given in full) | -0.037 | -1.52 | 0.39 | -0.553 | -0.854 | -0.213 | -0.0553 | -0.0602 | -0.0194 | 0.21 | -0.224 | -0.211 (inactive) | -0.136 | -0.177 | 0.661 | 0.234 | -0.0311 | -0.204 | 0.601 | -0.401 |
| COCCOC(=O)N1C(=O)[C@@]2(c3cc(C#CCCO)ccc31)[C@H](c1ccccc1OCCO)N1[C@H](c3ccccc3)[C@H](c3ccccc3)OC(=O)[C@H]1[C@@H]2C(=O)N1CCc2cc(OC)c(OC)cc2C1 | 1.42 | -1.36 | 0.507 | 1.07 | 0.0615 | -0.0882 | -0.0119 | -0.0331 | 1.52 | 1.49 | 0.329 | 0.339 (inactive) | 0.0562 | -0.101 | 0.4 | 1.85 | 1.02 | 1.31 | 0.469 | 1.09 |
| C=CCC(OC(C)=O)[C@@H]1[C@@H](N(Cc2ccc(-c3cccc(C(F)(F)F)c3)o2)C(=O)c2cccc3ccccc23)c2cc(OCCCO)ccc2N1C(=O)c1ccc2ccccc2n1 (stereo not given in full) | -0.193 | 0.66 | -0.309 | -0.484 | -0.108 | -0.0459 | 0.227 | 0.169 | 0.406 | -0.482 | -0.197 | -0.116 (inactive) | 0.0248 | -0.103 | -0.162 | 0.385 | -0.202 | -0.258 | 0.328 | -0.18 |
| COc1ccc(CCNC(=O)[C@@]2(Sc3ccc(C)cc3)CC(=O)N(Cc3cc(C(F)(F)F)cc(C(F)(F)F)c3)[C@@H]2c2ccc(CO)cc2)cc1 | -1.13 | -0.146 | -2.47 | -0.615 | -0.0998 | -0.124 | -0.117 | -0.54 | -0.282 | 1.24 | -0.391 | -0.669 (inactive) | -0.352 | 0.118 | 0.711 | 1.16 | 0.538 | -1.13 | -2.73 | -3.06 |
| C#CCN(C/C=C/c1ccccc1)[C@H](CO[Si](C)(C)C(C)(C)C)c1ccccc1 | -0.115 | -2.36 | 0.301 | -0.488 | -1.03 | -0.0403 | -0.0553 | -0.565 | -0.221 | -0.482 | 0.491 | -0.12 (inactive) | -0.125 | -0.229 | -0.33 | -0.0873 | 0.0021 | 0.102 | -0.167 | -0.111 |
| CN(C)CCCC[C@@H]1NC(=O)[C@@H]2C[C@H](C(=O)NCCCCCCNC(=O)CS)[C@H](c3cccc(OCCO)c3)N2C1=O | -0.275 | -0.149 | 0.0929 | -0.172 | -0.221 | -0.0478 | -0.209 | -0.103 | 0.947 | 0.0727 | -0.361 | 0.303 (inactive) | -0.213 | -0.0649 | 0.48 | 0.95 | 0.312 | 0.555 | 0.402 | 0.658 |
| O=C1OCCC/C=C\[C@H]2OC34C=CCN(Cc5ccccc5)C(=O)[C@H]3N(CCCCCO)C(=O)[C@@H]4C12 (stereo not given in full) | -0.486 | -1.06 | -0.296 | -1 | -0.775 | -0.169 | 0.0121 | 0.0847 | 2.22 | -1.57 | 0.499 | -0.615 (inactive) | -0.366 | -0.112 | 0.861 | 3.41 | 1.65 | -0.904 | -0.906 | -1.64 |
| Cc1ccc(S[C@]2(C(=O)NC3CC3)CC(=O)N(Cc3cc(C(F)(F)F)cc(C(F)(F)F)c3)[C@@H]2c2ccc(CO)cc2I)cc1 | 0.769 | -1.67 | -0.175 | 0.102 | -0.213 | 0.472 | -0.19 | 1.65 | 0.0541 | 0.665 | 0.0876 | 0.193 (inactive) | -0.512 | 0.381 | 0.554 | 1.18 | 0.959 | 0.964 | 0.452 | 1.07 |
| O=C1O[C@H](c2ccccc2)[C@H](c2ccccc2)N2[C@H]1[C@@H](C(=O)NC[C@H](O)c1ccccc1)[C@]1(C(=O)Nc3ccc(C#CCCO)cc31)[C@H]2c1ccccc1OCCO | 1.4 | -1.47 | -0.66 | 0.548 | -0.0628 | -0.147 | 0.149 | -0.0503 | 1.35 | 2.1 | 0.695 | 1.27 (inactive) | -0.0581 | -0.0666 | 0.597 | 2.38 | 0.728 | 1.29 | -0.189 | 1.02 |
| C#CCN([C@H](/C=C/C1CC1)[C@@H](O)Cc1ccccc1)[C@@H](Cc1ccccc1)C(=O)OC | -0.197 | -2.64 | 0.0052 | -0.752 | -0.861 | -0.124 | 0.0639 | -0.33 | -0.188 | -0.0484 | -0.578 | -0.232 (inactive) | 0.15 | -0.164 | -0.179 | -0.485 | -0.454 | 0.0511 | 0.686 | -0.249 |
| Cc1c(NC(=O)/C(C#N)=C/c2ccc(Cl)cc2)c(=O)n(-c2ccccc2)n1C | -0.648 | -0.871 | 0.119 | 1.14 | 0.629 | -0.0869 | -0.0503 | 0.486 | 1.58 | 0.766 | 0.87 | 1.5 (inactive) | 0.029 | -0.145 | 0.229 | 1.65 | 0.761 | 0.396 | 0.122 | 0.736 |

Reference: PubChem BioAssay
